# High-throughput results: PubChem, several laboratories
# SKKanGAS inh = SKKanGAS growth inhibition; S. pyogenes SKKanGAS, kanamycin growth, BacTiter-Glo, 6 h; inhibition, % at 7.5 µM; 1.3% of 300,000 active; AID 1662;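 active = mean replicate score, as percent of positive control median, at least 50; inconclusive = mean below 50 but one replicate at or above 50; inactive = mean and every replicate below 50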;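 also: strain carries kanamycin resistance gene driven by streptokinase promoter and grows in 40 µg/ml kanamycin; loss of luminescence reflects streptokinase promoter inhibition or plain growth inhibition; 0% = median of DMSO wells and 100% = positive control at its reference dose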
# CSC inhib = blocks cancer stem cells. cancer stem cell-like cells viability, luminescence. inhibition, % at 7.5 µM. 1.1% of 300,000 active. AID 2717; in the data active = inhibition above about 75%; inconclusive = no clear call, values can overlap the other calls; tested in HMLE shEcad cells
# Beta cell apopt = blocks beta cell apoptosis; INS-1E cytokine-induced death, ATP luminescence, 48 h; percent of positive-control rescue, neutral wells zero; protection from apoptosis, % (test concentration not listed); 0.8% of 300,000 active;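 active = Every replicate reaches about 75%, or at least half do and their mean reaches it too, limit read from the data; inconclusive = At least half of replicates reach the limit but their mean does not; inactive = Under half of replicates reach the limit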;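 also: 0% = cytokine-treated negative control wells and 100% = positive control rescue; higher means more ATP so stronger rescue from cytokine killing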
# Mdm2-MdmX inh = human Mdm2/MdmX binding inhibition; SaOS-2 split-luciferase Mdm2/MdmX complementation, luminescence; inhibition, % at 8 µM; AID 485346; 3% of 330,000 active; O15151+Q00987;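 active = inhibition of at least 50% at 8 µM in the primary screen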
# NR3A LBD binder = modulates the human NR3A ligand-binding domain; AID 1259313; NR3A LBD differential scanning fluorimetry, Tm shift; 0% = protein alone, 100% = glycine-bound protein; Tm shift relative to glycine control, % at 25 µM; 2.5% of 340,000 active;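 active = melting temperature shift of at least 10% of the positive control shift, at one fixed dose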
# MPTP block = inhibitors of mitochondrial permeability transition pore. isolated mouse mitochondria, Ca2+ swelling absorbance, 30 min. inhibition, % at 10 µM. 1.4% of 360,000 active;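 active = inhibition of 50% or more, scaled per plate between neutral and stimulator controls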;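 also: 0% = DMSO wells given calcium and 100% = 1 mM EGTA wells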
# The depositor's hits bear a star; ? = inconclusive; . = not tested or not shown; ! = not confirmed by another sample. A selection: hits, their analogues and other compounds. The true share with any hit is near 6.9%.
SMILES,SKKanGAS inh,CSC inhib,Beta cell apopt,Mdm2-MdmX inh,NR3A LBD binder,MPTP block
NC1=NC(=O)CC(C(=O)NCCc2ccccc2)S1 (stereo not drawn),-3,-13,-3,7,10*,-3
Cc1ncc(CO)c(/C=N/Nc2cccc(Cl)n2)c1O,-2,-5,4,19,15*,-7
CC(Oc1ccccc1)C(=O)NC1C(=O)N2C1SC(C)(C)C2C(=O)O (stereo not drawn),106*,2,4,2,0,1
Cc1cccc(NC(=O)CSc2nc3[nH]ncc3c(=O)n2-c2ccccc2)c1,1,4,-7,22,.,.
O=C(Cc1ccc(Cl)cc1)Nc1cccc(C(=O)Nc2ccccc2C(=O)O)c1,29,0,-8,4,13*,0
O=C(CCc1ccccc1)c1ccc2c(c1)OCCCO2,-8,1,-7,-133,1,2
CCCN(CCC)S(=O)(=O)c1ccc(C(=O)Nc2nnc(-c3cccc(OC)c3)o2)cc1,108*,20,9,44,0,-27
O=C(Nc1cccc(S(=O)(=O)N2CCOCC2)c1)C1CCN(S(=O)(=O)c2ccccc2)CC1,.,-12,-6,4,0,-1
CN(CC(=O)Nc1ccc(F)c(F)c1F)C(=O)c1ccc(-n2cncn2)c([N+](=O)[O-])c1,-23,-3,6,2,1,-3
O=C(O)C1C2C=CC(C2)C1C(=O)OC1CC2CCC1C2 (stereo not drawn),2,-3,2,-16,14*,0
Cc1ccc(NC(=O)c2ccc(Nc3ccccc3F)nc2)cc1,3,12,-3,4,30*,1
COc1ccc(CCNc2cc(C)nc3c(-c4ccc(Cl)cc4)cnn23)cc1OC,27,92*,-1,39,1,2
Cc1ccc(S(=O)(=O)/N=C(/Nc2ccc([N+](=O)[O-])cc2)c2ccccc2)cc1,4,40,5,9,-11,2
Cc1ccccc1OCCn1c(C)nc2ccccc21,4,18,78*,14,0,14
CCOCCCNC(=O)C1(O)c2ccccc2NC(=O)N1c1ccc(Cl)cc1 (stereo not drawn),-2,4,-3,9,12*,7
COC(=O)c1ccccc1CSc1nsc(/C=C/N(C)C)c1C#N,22,3,-6,21,16*,1
CCCCN1CC(=O)N2[C@H]3c4cc(C)ccc4OC[C@@H]3[C@H](C(=O)OCC)[C@]2(C)C1=O,.,3,1,15,-3,0
COC(=O)c1ccc(COc2ccccc2/C=C(\C#N)C(=O)Nc2c(C)cc(C)cc2C)cc1,15,117*,22,49,17*,0
COc1ccc(NC(=O)Nc2ccccc2OC)cc1,3,-20,7,-27,-6,-1
N/C(=N\c1nc2ccccc2o1)NC(=O)/C=C/c1ccccc1,0,-14,4,13,22*,0
CCOC(=O)NC(=O)C(=CNc1ccccc1C)C(=O)NC(=O)OCC,-5,-4,-16,-17,-1,4
COc1ccc(C(=O)c2cn(-c3cccc(Br)c3)nc2C(C)=O)cc1,-3,-31,5,22,3,5
O=C(/C=C/c1ccco1)Nc1cc(Cl)ccc1C(=O)O,9,34,-6,-8,-10,4
CC(=O)Nc1ccc(NC(=O)CS(=O)(=O)Cc2ccccc2)cc1,-3,-5,-1,-5,13*,-1
N#Cc1ccccc1S(=O)(=O)Nc1ccc2c(c1)OCCO2,-6,-2,0,8,2,0
SMILES,SKKanGAS inh,CSC inhib,Beta cell apopt,Mdm2-MdmX inh,NR3A LBD binder,MPTP block
CC1(C)NC(=O)N(CC(=O)OCC(=O)c2ccc(Br)s2)C1=O,.,.,-5,24,-1,0
Cc1nnc(SCC2=C(C(=O)O)N3C(=O)[C@@H](NC(=O)Cn4cnnn4)[C@H]3SC2)s1,105*!,-12,.,14,0,-2
O=C(N/N=C/c1c[nH]c2ccccc12)c1[nH]c2ccc(Br)cc2c1-c1ccccc1,73*,.,.,.,27*,4
O=C(Nc1ccc(N2C(=O)C3CCCCC3C2=O)cc1Cl)c1cccs1 (stereo not drawn),-4,-20,1,17,18*,0
O=C(NCc1cccnc1)c1ccc(NC(=O)c2cccc([N+](=O)[O-])c2)cc1,-1,25,140*,11,0,1
CC(=O)c1ccc(N(CC(=O)NC2CCCC2)C(=O)CCC(=O)Nc2cc(C)on2)cc1,4,.,-12,1,-2,-2
Cc1ccc(C)c(NS(=O)(=O)c2cc(C(=O)NCc3ccncc3)ccc2C)c1,10,3,7,4,1,0
CC(OC(=O)/C=C/c1cccc(Cl)c1)C(=O)NC1CCCCC1C (stereo not drawn),-1,0,-1,21,0,0
CCn1c(/N=C/c2ccccc2NS(=O)(=O)c2ccc(C)cc2)nc2ccccc21,.,28,-4,.,13*,3
Cc1ccc(S(=O)(=O)N/N=c2\oc3ccccc3cc2C(=O)Nc2cccc(C)c2)cc1,2,-7,-1,-27,.,.
O=C(COc1ccc(/C=N/NC(=O)c2ccc(O)cc2)cc1)Nc1cccc([N+](=O)[O-])c1,-20,-3,-3,5,31*,0
O=C(O)c1sccc1S(=O)(=O)N1CCOCC1,.,-14,-11,-25,11*,-1
COc1cc(/C=N/N(c2ccccc2)c2ccccc2)ccc1O,25,99*,2,6,-5,3
C[C@@H]1CC=C[C@@H]2[C@H]1C(=O)N(Cc1ccccc1)[C@H]2c1cccc(C#Cc2ccccc2)c1,.,.,.,36,-1,0
O=C(O)CCN1C(=O)/C(=C\c2cccc(Oc3ccccc3)c2)SC1=S,11,.,.,3,14*,1
COc1ccc(NC(=O)C2CCCN(c3nn4c(=O)cc(C)nc4s3)C2)c(OC)c1 (stereo not drawn),-12,-1,-1,15,-1,-2
CC1(C)N=C(N)N=C(N)N1c1ccc(OCC(=O)N2CCOCC2)cc1,.,.,.,.,.,0
COc1ccc(Nc2nc(Nc3ccc(OC)cc3)nc(-n3[nH]c(=O)c(C)c3C)n2)cc1,87*,9,7,28,-3,0
CC(C)OC(=O)C(C(=O)C(F)(F)F)c1cc(NS(=O)(=O)c2ccc3ccccc3c2)c2ccccc2c1O (stereo not drawn),21,22,9,27,24*,-14
CCCCCc1cc(=O)c2ccccc2o1,.,.,2,16,53*,0
Cc1ccc(N(CCC(=O)N2CCOCC2)S(=O)(=O)c2ccccc2)cc1,.,-7,-3,18,1,-1
COCCN1CCN(C(=O)c2cc(COc3ccc(Cl)cc3OC)on2)CC1,-16,9,-1,-25,2,0
c1ccc(COc2cccc(CNCc3cccnc3)c2)cc1,8,3,.,-28,-2,1
COC(=O)/C=C1/SC(=NC(=O)c2cccc([N+](=O)[O-])c2)NC1=O,2,-7,0,-22,15*,7
